Results filed as inconclusive are left out. Activity calls are given as the source filed them. How the source made its calls, unless noted: active means hit-call score of the fitted dose curve at least 0.9, where 1 is the maximum; inactive means score below 0.9.
Key:
[1] = target: Oxysterols receptor LXR-beta (Homo sapiens) (UniProt P55055); experiment: ATG_LXRb_TRANS: Attagene TRANS-FACTORIAL HepG2 Assay for human Liver X Receptor beta (LXRb) (AID 2282981; active means hit-call score of the fitted dose curve at least 0.9, where 1 is the maximum); details: HepG2 Attagene TRANS GAL4-LXRb reporter, mRNA
Outline: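 Cells: HepG2, transiently transfected with GAL4-UAS reporter units plus LXRb-Gal4 fusion. Treatment: 24 h. Detection: reporter mRNA by RT-PCR, 6-FAM labelling, HpaI digestion, capillary electrophoresis.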

[2] = target: Nuclear receptor subfamily 4 group A member 2 (Homo sapiens) (UniProt P43354); experiment: ATG_NURR1_TRANS: Attagene TRANS-FACTORIAL HepG2 Assay for human Nuclear Receptor Related Protein 1 (NURR1) (AID 2282985; active means hit-call score of the fitted dose curve at least 0.9, where 1 is the maximum); details: HepG2 Attagene TRANS reporter, mRNA readout
Outline: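 Cells: HepG2, transiently transfected. Exposure: 24 h. Detection: fluorescence of labelled RT-PCR products separated by capillary electrophoresis; upward fit versus DMSO.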

[3] = target: Transcriptional activator Myb (Homo sapiens) (UniProt P10242); experiment: ATG_Myb_CIS: Attagene CIS-FACTORIAL HepG2 Assay for human Myeloblastosis (Myb) Proto-Oncogene Transcription Factor (AID 2282986); details: HepG2 Attagene CIS-FACTORIAL Myb reporter transcription; actives raise or lower the signal
Outline: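 Fluorescence signals from capillary electrophoresis of RT-PCR-amplified reporter cDNA give the read-out. Cells: HepG2 transfected with multiple cis-regulated reporter units. Exposure lasts 24 hours; DMSO defines baseline for gain or loss of signal.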

[4] = target: Nuclear respiratory factor 1 (Homo sapiens) (UniProt Q16656); experiment: ATG_NRF1_CIS: Attagene CIS-FACTORIAL HepG2 Assay for human Nuclear Respiratory Factor 1 (NRF1) Orphan Gene (AID 2282987); details: HepG2 NRF1 cis-element reporter, Attagene multiplex; actives raise or lower the signal
Outline: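 Transcriptional reporter readout, one component of a 52-endpoint multiplexed HepG2 panel. Exposure 24 h; mRNA detected via RT-PCR and fluorescent capillary electrophoresis; fitting in both directions against DMSO.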

[5] = ATG_NFI_CIS: Attagene CIS-FACTORIAL HepG2 Assay for human Nuclear Factor I (NFI) (AID 2282989); details: HepG2 cis-regulatory reporter, NFI response element transcription; actives raise or lower the signal
Outline: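 HepG2, transient MRTU, 24 h exposure; RNA→cDNA→PCR→FAM label→HpaI→CE fluorescence. Bidirectional fit, DMSO = baseline.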

[6] = ATG_NF_kB_CIS: Attagene CIS-FACTORIAL HepG2 Assay for human Nuclear Factor Kappa B (NF-kB) (AID 2282991); details: HepG2 Attagene cis-factorial NF-kB reporter mRNA; actives raise or lower the signal
Outline: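 HepG2, transient multi-reporter transfection, cis promoter elements (endogenous TFs). 24 h exposure. Total RNA → RT → PCR → 6-FAM label → HpaI → CE. Gain/loss vs DMSO.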

[7] = ATG_NRF2_ARE_CIS: Attagene CIS-FACTORIAL HepG2 Assay for human Nuclear Factor Erythroid 2 Related Factor 2 (NFR2) response to Antioxidant Response Elements (ARE) (AID 2282992); details: HepG2 Attagene ARE/NRF2 reporter, transcription factor activity; actives raise or lower the signal;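 on AC50: reporter mRNA level measured by RT-PCR and capillary electrophoresis fluorescence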
Outline: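 Transient MRTU transfection of HepG2; 24 h compound exposure; TriZol RNA, RT with oligo(dT), PCR, 6-FAM primer extension, HpaI cut, CE. Bidirectional fit vs DMSO.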

[8] = ATG_Oct_MLP_CIS: Attagene CIS-FACTORIAL HepG2 Assay for human Octamer-Binding Transcription Factor (Oct) (AID 2282993); details: HepG2 Attagene cis-factorial Oct reporter, mRNA; actives raise or lower the signal
Outline: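 Multiplexed cis-reporter assay in human liver HepG2 cells, 24 h incubation. Reporter RNA amplified and labelled, then resolved by capillary electrophoresis; DMSO serves as negative control and baseline.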

[9] = target: Cellular tumor antigen p53 (Homo sapiens) (UniProt P04637); experiment: ATG_p53_CIS: Attagene CIS-FACTORIAL HepG2 Assay for human p53 Transcription Factor (AID 2282994); details: HepG2 p53 cis-element reporter, Attagene mRNA; actives raise or lower the signal
Outline: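 HepG2, transient MRTU transfection (cis promoter elements, endogenous TFs); 24 h dosing; RNA isolation, RT-PCR, 6-FAM primer extension, HpaI digest, CE fluorescence; bidirectional fit vs DMSO.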

[10] = BSK_3C_TissueFactor: BioMAP Diversity Plus: 3C Assay for Tissue Factor Biomarker Activity (AID 2282997); details: BioMAP 3C HUVEC, tissue factor biomarker readout; actives raise or lower the signal
Outline: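 Values derive from bidirectional curve fitting against DMSO of Tissue Factor ELISA signals, taken 24 h after dosing primary human umbilical vein endothelial cells.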

[11] = target: Oxysterols receptor LXR-alpha (Homo sapiens) (UniProt Q13133); experiment: ATG_LXRa_TRANS: Attagene TRANS-FACTORIAL HepG2 Assay for human Liver X Receptor alpha (LXRa) (AID 2282980; active means hit-call score of the fitted dose curve at least 0.9, where 1 is the maximum); details: HepG2 Attagene TRANS reporter, LXRa transactivation
Outline: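 Transient HepG2 transfectants, 24 h dosing, RT-PCR/CE mRNA reporter quantitation; gain-of-signal vs DMSO.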

[12] = ATG_M_06_TRANS: Attagene TRANS-FACTORIAL HepG2 Assay for M06 Transcription Factor (Internal Marker) (AID 2282983; active means hit-call score of the fitted dose curve at least 0.9, where 1 is the maximum;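 further: reporter transcript level by RT-PCR then capillary electrophoresis fluorescence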); details: HepG2 Attagene TRANS M06 internal marker reporter
Outline: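 Measured by capillary electrophoresis of fluorescently labelled RT-PCR products, this endpoint reflects reporter mRNA in HepG2 cells harbouring exogenous NR-GAL4 reporter constructs after 24 h exposure, with DMSO as baseline.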

[13] = ATG_M_32_TRANS: Attagene TRANS-FACTORIAL HepG2 Assay for M32 Transcription Factor (Internal Marker) (AID 2282984; active means hit-call score of the fitted dose curve at least 0.9, where 1 is the maximum;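 further: transcript level of a background control reporter unit measured by RT-PCR and capillary electrophoresis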); details: HepG2 Attagene TRANS M32 internal marker reporter
Outline: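 Using transiently transfected HepG2 cells exposed to test chemicals for 24 h, reporter transcripts are converted to labelled cDNA fragments and quantified by capillary electrophoresis. DMSO defines the activity baseline.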

[14] = target: Glucocorticoid receptor (Homo sapiens) (UniProt P04150); experiment: ATG_GR_TRANS: Attagene TRANS-FACTORIAL HepG2 Assay for human Glucocorticoid Receptor (GR) (AID 2282978; active means hit-call score of the fitted dose curve at least 0.9, where 1 is the maximum;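 further: activators score as hits since higher reporter transcript over DMSO is fitted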); details: HepG2 Attagene TRANS GR reporter, mRNA transcription
Outline: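 Measurement of GAL4-UAS-driven reporter mRNA in human HepG2 liver cells 24 h post-dosing, using RT-PCR with fluorescent labelling and capillary electrophoresis; the transfected constructs report exogenous NR-GAL4 chimera activity, fitted upward against DMSO.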

[15] = target: Hepatocyte nuclear factor 4-alpha (Homo sapiens) (UniProt P41235); experiment: ATG_HNF4a_TRANS: Attagene TRANS-FACTORIAL HepG2 Assay for human Hepatocyte Nuclear Factor 4 alpha (HNF4a) (AID 2282982; active means hit-call score of the fitted dose curve at least 0.9, where 1 is the maximum); details: HepG2 HNF4a transactivation reporter, mRNA readout
Outline: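 Transfected HepG2 reporter cells are dosed for 24 h; reporter RNA is reverse-transcribed, amplified, fluorescently labelled and HpaI-digested before CE sizing. Positive-direction fit against DMSO.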

[16] = target: Bile acid receptor (Homo sapiens) (UniProt Q96RI1); experiment: ATG_FXR_TRANS: Attagene TRANS-FACTORIAL HepG2 Assay for Farnesoid X Receptor (FXR) (AID 2282979; active means hit-call score of the fitted dose curve at least 0.9, where 1 is the maximum;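 further: hits raise reporter mRNA above DMSO so AC50 marks FXR activation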); details: HepG2 Attagene TRANS FXR-GAL4 reporter transcription
Outline: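 Chimeric FXR-GAL4 activity in transiently transfected human HepG2 liver cells is scored as induction of reporter mRNA after 24 h of dosing. Detection uses RT-PCR with fluorescent labelling and capillary electrophoresis, with DMSO serving as baseline.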

Measured: AC50

Chain of Glucocorticoid receptor (Homo sapiens) (P04150 whole entry, looked up, the tested form may be a part): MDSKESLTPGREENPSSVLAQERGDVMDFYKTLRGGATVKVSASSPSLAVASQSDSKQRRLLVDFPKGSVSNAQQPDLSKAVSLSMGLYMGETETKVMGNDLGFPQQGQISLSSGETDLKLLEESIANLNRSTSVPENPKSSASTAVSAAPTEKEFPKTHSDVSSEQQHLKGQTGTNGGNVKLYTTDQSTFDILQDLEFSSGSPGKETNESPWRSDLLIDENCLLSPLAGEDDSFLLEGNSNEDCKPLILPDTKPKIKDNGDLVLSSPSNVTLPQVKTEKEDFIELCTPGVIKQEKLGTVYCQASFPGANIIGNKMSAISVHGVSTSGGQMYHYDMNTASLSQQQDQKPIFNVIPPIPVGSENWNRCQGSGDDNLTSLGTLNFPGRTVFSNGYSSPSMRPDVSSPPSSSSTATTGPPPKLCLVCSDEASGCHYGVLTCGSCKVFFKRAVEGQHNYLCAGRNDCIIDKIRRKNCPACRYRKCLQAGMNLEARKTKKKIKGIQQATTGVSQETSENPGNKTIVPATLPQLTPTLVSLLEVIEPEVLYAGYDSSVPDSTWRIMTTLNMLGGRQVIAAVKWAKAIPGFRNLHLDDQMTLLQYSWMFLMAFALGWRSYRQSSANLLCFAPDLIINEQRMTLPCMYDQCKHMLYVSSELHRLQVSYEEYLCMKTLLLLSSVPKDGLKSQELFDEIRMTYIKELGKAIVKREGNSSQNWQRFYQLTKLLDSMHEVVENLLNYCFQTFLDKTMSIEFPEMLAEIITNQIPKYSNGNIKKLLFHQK
Chain of Nuclear receptor subfamily 4 group A member 2 (Homo sapiens) (P43354 whole entry, looked up): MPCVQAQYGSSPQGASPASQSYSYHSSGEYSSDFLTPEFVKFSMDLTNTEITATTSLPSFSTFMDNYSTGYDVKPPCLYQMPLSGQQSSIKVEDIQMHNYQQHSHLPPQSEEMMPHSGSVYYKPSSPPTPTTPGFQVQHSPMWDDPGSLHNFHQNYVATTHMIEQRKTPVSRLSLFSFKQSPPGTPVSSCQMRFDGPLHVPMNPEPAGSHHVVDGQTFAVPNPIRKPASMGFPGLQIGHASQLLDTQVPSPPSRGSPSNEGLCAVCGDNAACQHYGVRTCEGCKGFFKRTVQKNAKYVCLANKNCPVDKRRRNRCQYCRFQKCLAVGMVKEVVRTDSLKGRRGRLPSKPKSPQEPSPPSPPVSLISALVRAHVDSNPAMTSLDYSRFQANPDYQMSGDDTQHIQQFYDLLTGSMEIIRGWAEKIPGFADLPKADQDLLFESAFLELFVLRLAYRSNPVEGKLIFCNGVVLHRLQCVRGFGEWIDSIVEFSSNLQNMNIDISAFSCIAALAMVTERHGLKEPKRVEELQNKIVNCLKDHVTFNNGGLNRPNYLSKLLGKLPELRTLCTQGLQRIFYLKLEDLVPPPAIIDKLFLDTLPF
Chain of Oxysterols receptor LXR-beta (Homo sapiens) (P55055 whole entry, looked up, the tested form may be a part): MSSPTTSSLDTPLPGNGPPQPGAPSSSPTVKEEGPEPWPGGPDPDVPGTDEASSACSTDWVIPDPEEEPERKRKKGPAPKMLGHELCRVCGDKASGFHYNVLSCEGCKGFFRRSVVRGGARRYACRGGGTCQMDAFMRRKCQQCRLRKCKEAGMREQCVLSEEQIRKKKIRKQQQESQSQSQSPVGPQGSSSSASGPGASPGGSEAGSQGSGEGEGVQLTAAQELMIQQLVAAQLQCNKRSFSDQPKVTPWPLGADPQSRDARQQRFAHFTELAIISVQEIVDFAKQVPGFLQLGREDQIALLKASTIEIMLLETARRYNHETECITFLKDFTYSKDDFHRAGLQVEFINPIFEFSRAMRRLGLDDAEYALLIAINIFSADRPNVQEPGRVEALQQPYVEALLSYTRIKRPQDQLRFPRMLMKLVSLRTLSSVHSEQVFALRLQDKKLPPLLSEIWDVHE
Chain of Hepatocyte nuclear factor 4-alpha (Homo sapiens) (P41235 whole entry, looked up): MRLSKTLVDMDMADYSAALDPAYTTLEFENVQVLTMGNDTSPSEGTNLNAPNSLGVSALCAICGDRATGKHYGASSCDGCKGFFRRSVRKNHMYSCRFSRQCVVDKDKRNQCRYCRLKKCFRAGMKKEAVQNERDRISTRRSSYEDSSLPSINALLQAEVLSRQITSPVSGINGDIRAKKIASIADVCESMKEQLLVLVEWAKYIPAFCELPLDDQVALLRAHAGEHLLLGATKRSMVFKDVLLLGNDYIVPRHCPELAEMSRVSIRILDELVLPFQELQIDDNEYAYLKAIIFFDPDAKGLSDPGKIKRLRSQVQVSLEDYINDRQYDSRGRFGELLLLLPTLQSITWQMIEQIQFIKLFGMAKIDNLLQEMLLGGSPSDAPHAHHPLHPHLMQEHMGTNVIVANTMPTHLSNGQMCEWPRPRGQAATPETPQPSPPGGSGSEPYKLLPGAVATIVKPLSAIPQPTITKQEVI
Chain of Nuclear respiratory factor 1 (Homo sapiens) (Q16656 whole entry, looked up): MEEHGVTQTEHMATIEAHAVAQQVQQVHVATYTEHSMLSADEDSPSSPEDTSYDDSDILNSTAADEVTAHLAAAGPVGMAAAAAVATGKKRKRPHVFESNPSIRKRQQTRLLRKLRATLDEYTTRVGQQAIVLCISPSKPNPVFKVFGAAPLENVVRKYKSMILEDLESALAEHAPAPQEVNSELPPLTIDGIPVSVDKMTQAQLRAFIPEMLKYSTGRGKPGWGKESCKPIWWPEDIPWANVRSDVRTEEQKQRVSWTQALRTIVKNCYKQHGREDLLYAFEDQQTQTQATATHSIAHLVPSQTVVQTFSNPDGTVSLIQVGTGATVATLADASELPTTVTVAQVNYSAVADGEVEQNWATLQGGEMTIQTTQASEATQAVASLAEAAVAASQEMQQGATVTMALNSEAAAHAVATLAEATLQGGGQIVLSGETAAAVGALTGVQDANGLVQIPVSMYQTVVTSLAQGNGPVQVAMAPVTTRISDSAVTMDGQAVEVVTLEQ
Chain of Cellular tumor antigen p53 (Homo sapiens) (P04637 whole entry, looked up): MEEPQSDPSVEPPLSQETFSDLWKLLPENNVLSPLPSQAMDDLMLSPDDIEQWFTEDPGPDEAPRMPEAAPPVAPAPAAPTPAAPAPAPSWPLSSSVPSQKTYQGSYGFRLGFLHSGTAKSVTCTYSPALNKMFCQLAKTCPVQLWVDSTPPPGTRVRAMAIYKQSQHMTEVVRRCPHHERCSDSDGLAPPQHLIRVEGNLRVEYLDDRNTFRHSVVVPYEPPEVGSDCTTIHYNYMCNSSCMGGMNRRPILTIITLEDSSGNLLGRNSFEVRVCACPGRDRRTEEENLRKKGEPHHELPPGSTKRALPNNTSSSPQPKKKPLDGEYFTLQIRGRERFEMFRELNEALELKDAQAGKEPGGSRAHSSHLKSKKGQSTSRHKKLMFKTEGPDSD
Chain of Oxysterols receptor LXR-alpha (Homo sapiens) (Q13133 whole entry, looked up): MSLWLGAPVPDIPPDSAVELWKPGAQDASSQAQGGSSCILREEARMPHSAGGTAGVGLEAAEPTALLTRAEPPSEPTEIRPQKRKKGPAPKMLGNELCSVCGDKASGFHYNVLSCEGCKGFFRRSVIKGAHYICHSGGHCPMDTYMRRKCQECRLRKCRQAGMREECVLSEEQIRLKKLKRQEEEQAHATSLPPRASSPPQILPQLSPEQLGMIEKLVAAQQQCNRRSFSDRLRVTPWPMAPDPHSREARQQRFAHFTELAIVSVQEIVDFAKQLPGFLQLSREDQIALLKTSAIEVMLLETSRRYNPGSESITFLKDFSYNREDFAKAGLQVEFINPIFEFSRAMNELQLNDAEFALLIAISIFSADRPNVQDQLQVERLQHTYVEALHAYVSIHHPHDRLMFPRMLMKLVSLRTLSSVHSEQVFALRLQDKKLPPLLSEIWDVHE
Chain of Transcriptional activator Myb (Homo sapiens) (P10242 whole entry, looked up): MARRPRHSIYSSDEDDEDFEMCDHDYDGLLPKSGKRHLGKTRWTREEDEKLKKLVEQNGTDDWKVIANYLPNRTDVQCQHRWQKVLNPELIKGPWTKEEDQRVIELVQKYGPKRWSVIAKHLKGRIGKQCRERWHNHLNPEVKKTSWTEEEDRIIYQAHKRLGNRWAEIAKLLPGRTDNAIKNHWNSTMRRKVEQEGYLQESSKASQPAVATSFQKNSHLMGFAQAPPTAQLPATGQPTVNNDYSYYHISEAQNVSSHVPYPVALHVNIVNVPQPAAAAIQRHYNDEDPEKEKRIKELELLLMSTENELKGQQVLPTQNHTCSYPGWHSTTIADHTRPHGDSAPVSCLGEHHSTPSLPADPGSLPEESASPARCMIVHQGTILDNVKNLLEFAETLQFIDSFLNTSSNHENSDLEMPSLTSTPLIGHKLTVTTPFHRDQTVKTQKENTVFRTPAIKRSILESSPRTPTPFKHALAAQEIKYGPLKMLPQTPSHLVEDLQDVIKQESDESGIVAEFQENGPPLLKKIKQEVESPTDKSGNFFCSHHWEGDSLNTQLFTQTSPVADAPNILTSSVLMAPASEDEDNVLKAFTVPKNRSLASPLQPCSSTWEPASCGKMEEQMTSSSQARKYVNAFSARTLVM
Chain of Bile acid receptor (Homo sapiens) (Q96RI1 whole entry, looked up, the tested form may be a part): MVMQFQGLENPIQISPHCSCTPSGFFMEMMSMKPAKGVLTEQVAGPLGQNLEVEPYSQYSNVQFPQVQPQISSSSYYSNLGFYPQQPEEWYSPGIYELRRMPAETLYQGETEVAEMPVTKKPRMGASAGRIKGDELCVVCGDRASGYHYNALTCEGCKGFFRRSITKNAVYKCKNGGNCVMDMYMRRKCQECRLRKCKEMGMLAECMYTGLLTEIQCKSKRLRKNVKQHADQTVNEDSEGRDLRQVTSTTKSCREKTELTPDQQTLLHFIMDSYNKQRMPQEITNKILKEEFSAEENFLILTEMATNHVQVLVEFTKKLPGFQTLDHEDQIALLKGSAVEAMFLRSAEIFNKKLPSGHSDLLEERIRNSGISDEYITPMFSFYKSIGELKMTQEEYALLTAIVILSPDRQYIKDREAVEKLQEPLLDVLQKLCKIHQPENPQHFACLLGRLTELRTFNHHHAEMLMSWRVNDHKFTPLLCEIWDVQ

Clc1nc(Cl)nc(Nc2ccccc2Cl)n1
active: [7] 29.4 µM
not listed: [11] | [12] | [13] | [14] | [15] | [16]
inactive: all other assays above

CN/C(=N\[N+](=O)[O-])NCc1cnc(Cl)s1
not listed: [2] | [6] | [14] | [15] | [16]
inactive: all other assays above

CCCN(CC)CC1COC2(CCC(C(C)(C)C)CC2)O1 (stereo not given)
active: [7] 5.91 µM | [8] 14.5 µM
not listed: [2] | [12] | [16]
inactive: all other assays above

COc1cc(Cl)c(OC)cc1Cl
not listed: [2] | [16]
inactive: all other assays above

COCC(C)N(C(=O)CCl)c1c(C)csc1C (stereo not given)
active: [7] 2.31 µM
not listed: [11] | [14] | [15] | [16]
inactive: all other assays above

CCOc1nc(F)cc2nc(S(=O)(=O)Nc3c(Cl)cccc3Cl)nn12
active: [3] 0.0229 µM
not listed: [12]
inactive: all other assays above
